Reference: PubChem BioAssay (Tox21)
Results filed as inconclusive are left out. The source made the active and inactive calls. Unless noted, calls come from the whole dose curve.

How the values were obtained:
[1] = Nuclear factor erythroid 2-related factor 2/antioxidant responsive element (Nrf2/ARE) small molecule agonists: qHTS cell viability counter screen in human keratinocytes (AID 1919968; active = well fitted curve in the direction sought with a large enough effect in the repeat runs; an effect the other way counts as inactive or inconclusive; note: nearly all actives have a fitted effect of over 55% in size; note: potency is the fitted concentration of half-maximal effect)
Procedure, shortened: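 Parallel cytotoxicity read: KeratinoSens HaCaT cells, compound treatment 23 h, viability by CellTiter-Fluor fluorescence 1 h post-reagent.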

[2] = Nuclear factor erythroid 2-related factor 2/antioxidant responsive element (Nrf2/ARE) small molecule agonists: luciferase reporter gene qHTS assay in human keratinocytes (AID 1919969); note: nearly all actives have a fitted effect of over 35% in size; note: potency is the fitted concentration of half-maximal effect
[3] = target: Gonadotropin-releasing hormone receptor (Homo sapiens) (UniProt P30968); test: Human gonadotropin-releasing hormone receptor (GnRHR) small molecule agonists, calcium flux assay in GnRHR-HEK293 cells (AID 1920063); note: nearly all actives have a fitted effect of over 35% in size
Sequence of Gonadotropin-releasing hormone receptor (Homo sapiens) (P30968 whole entry, looked up): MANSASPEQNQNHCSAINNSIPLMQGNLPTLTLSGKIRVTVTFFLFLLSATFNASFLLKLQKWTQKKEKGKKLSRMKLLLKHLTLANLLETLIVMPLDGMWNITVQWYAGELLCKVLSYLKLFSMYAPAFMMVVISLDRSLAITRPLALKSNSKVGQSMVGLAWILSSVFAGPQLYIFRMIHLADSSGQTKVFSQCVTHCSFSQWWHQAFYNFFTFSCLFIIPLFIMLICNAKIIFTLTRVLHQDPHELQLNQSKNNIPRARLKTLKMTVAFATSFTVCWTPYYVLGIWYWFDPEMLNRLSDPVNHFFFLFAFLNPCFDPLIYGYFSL
Procedure, shortened: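 Calcium flux, agonist mode, human GnRHR stably integrated in HEK293; dye 1 h at 37 C before compound; Ex/Em=480/540 kinetic read, 3 min; 15 concentrations, triplicate.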

[4] = target: KiSS-1 receptor (Homo sapiens) (UniProt Q969F8); test: Human kisspeptin (KISS1R) small molecule agonists, calcium flux assay in KISS1R-HEK293 cells (AID 1920064; active = well fitted curve in the direction sought with a large enough effect in the repeat runs; an effect the other way counts as inactive or inconclusive)
Sequence of KiSS-1 receptor (Homo sapiens) (Q969F8 whole entry, looked up): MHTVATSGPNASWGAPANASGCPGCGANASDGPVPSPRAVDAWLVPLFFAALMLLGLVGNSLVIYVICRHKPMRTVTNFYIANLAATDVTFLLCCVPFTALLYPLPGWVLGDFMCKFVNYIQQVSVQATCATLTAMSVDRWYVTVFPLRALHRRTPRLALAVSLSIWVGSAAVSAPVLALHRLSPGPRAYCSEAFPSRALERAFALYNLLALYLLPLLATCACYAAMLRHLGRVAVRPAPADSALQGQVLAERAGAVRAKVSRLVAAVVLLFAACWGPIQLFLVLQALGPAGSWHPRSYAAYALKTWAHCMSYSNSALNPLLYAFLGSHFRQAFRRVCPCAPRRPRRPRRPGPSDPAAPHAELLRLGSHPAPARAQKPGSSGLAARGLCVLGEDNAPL
Procedure, shortened: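 Triplicate 15-concentration series were applied to dye-loaded human KISS1R HEK293 cells, and agonist-evoked calcium fluorescence was captured for 3 min.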

[5] = G protein-coupled receptor (GPCR) small molecule agonists, calcium flux assay: HEK293 wild type cell line counter screen (AID 1920065)
Procedure, shortened: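 Non-specific calcium responders were flagged by adding DMSO-dissolved compounds to dye-loaded cells and reading 480/540 nm fluorescence each second for 3 min; ATP served as positive control.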

[6] = p53 small molecule agonists, cell-based qHTS assay with human liver microsomes (AID 1963577);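 note: p53 response element beta-lactamase reporter cells with liver microsomes plus NADPH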
Procedure, shortened: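 16 h, 37 C exposure of p53RE-bla cells to compounds with human liver microsomes and NADPH (0.5 mg/mL final each); detection via LiveBLAzer mixture, 2 h dark at room temperature.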

[7] = p53 small molecule agonists, cell-based qHTS assay with rat liver microsomes (AID 1963578)
Procedure, shortened: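 With rat liver microsomes and NADPH present (0.5 mg/mL final each), p53RE-bla cells are treated with compound for 16 h at 37 C. LiveBLAzer detection mixture is then applied for 2 h at room temperature in the dark.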

[8] = p53 small molecule agonists, cell-based qHTS assay with human liver microsomes: qHTS cell viability counter screen (AID 1963579); note: nearly all actives have a fitted effect of over 45% in size
Procedure, shortened: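 In this multiplexed counter screen, the reporter plates were subsequently treated with CellTiter-Glo so that cell viability, reflected by luminescence, could be recorded for p53RE-bla cells dosed 16 h with compounds under microsomal activation (HLM and NADPH).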

[9] = p53 small molecule agonists, cell-based qHTS assay with rat liver microsomes: qHTS cell viability counter screen (AID 1963580); note: nearly all actives have a fitted effect of over 45% in size
Procedure, shortened: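 Luminescent ATP readout (CellTiter-Glo, 30 min at room temperature) reports viability of p53RE-bla HCT-116 cells after 16 h at 37 C with test compounds under metabolic activation by rat liver microsomes and NADPH at 0.5 mg/mL final each.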

[10] = cAMP Responsive Elements (CRE) small molecule agonists, cell-based qHTS assay (AID 1963590)
Procedure, shortened: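 Quantitative HTS for CRE agonists: HEK 293T CRE-bla cells, overnight plating, 3 h compound incubation at 37 C/5% CO2, then 2 h room-temperature LiveBLAzer B/G FRET substrate loading.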

[11] = cAMP Responsive Elements (CRE) small molecule antagonists, cell-based qHTS assay (AID 1963591; active = well fitted inhibition curve with a large enough effect in the signal ratio in the repeat runs, not every such curve was filed as active; the % refers to the signal ratio)
Procedure, shortened: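 Fluorescence intensity from cleaved LiveBLAzer B/G substrate (2 h, room temperature) quantified CRE-bla activity in HEK 293T cells exposed 3 h to compound with 0.25 uM final NKH477.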

[12] = target: Beta-2 adrenergic receptor (Homo sapiens) (UniProt P07550); test: Adrenergic beta2 receptor (ADRB2) small molecule antagonists, cell-based qHTS assay (AID 1963592); note: nearly all actives have a fitted effect of over 50% in size; note: potency is the fitted concentration of half-maximal effect; for activity change, negative = inhibition: series mostly up to about 92 µM
Sequence of Beta-2 adrenergic receptor (Homo sapiens) (P07550 whole entry, looked up): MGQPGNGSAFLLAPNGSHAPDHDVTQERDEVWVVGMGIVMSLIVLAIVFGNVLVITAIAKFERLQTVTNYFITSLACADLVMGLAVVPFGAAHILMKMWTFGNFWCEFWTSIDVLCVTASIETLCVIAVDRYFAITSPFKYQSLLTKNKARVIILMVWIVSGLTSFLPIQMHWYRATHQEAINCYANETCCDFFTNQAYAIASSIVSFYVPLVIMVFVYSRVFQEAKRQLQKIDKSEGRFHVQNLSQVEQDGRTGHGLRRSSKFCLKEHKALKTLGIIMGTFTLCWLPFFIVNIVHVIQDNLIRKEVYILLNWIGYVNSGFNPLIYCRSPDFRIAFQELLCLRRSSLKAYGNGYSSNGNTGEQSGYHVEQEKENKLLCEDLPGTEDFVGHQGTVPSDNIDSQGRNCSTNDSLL
Procedure, shortened: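 Assay format: CHO-ADRB2 cells, 18-20hr seeding at 37C/5% CO2, then compound plus 1nM isoproterenol agonist mix for 0.5hr RT. Homogeneous time-resolved fluorescence cAMP detection after 1hr, expressed as 665/615 nm ratio.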

[13] = target: Beta-2 adrenergic receptor (Homo sapiens) (UniProt P07550); test: Adrenergic beta2 receptor (ADRB2) small molecule agonists, cell-based qHTS assay (AID 1963593);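 note: CHO cells stably overexpressing human ADRB2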
Procedure, shortened: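 CHO cells stably over-expressing ADRB2 were plated overnight at 37C, then dosed with compounds plus a stimulation mix containing 100uM IBMX and 25uM Ro-20-1724 for 0.5hr at room temperature. cAMP was measured by HTRF competition, 1hr.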

[14] = target: D(2) dopamine receptor (Homo sapiens) (UniProt P14416); test: Dopamine D2 receptor (DRD2) small molecule agonists, cell-based qHTS assay (AID 1963594); note: nearly all actives have a fitted effect of over 35% in size
Sequence of D(2) dopamine receptor (Homo sapiens) (P14416 whole entry, looked up): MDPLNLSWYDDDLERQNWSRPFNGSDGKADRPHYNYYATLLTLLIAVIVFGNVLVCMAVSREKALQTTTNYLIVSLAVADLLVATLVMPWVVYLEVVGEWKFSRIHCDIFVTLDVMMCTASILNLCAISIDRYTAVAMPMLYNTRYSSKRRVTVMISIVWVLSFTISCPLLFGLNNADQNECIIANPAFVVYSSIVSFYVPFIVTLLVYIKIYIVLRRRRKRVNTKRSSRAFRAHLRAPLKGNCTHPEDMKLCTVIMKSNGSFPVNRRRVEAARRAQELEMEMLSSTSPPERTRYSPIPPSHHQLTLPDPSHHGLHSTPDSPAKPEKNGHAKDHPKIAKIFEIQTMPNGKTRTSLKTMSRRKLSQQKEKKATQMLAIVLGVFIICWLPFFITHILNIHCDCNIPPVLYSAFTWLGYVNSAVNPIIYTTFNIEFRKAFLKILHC
Procedure, shortened: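 HEK293 cells stably expressing DRD2 were cultured 24 h at 37 C, then given Ro20-1724 (0.1 mM final) and compounds for 10 min at room temperature. NKH477 (200nM) was then added for 30 min. cAMP was read by HTRF.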

[15] = target: D(2) dopamine receptor (Homo sapiens) (UniProt P14416); test: Dopamine D2 receptor (DRD2) small molecule antagonists, cell-based qHTS assay (AID 1963595; active = well fitted inhibition curve with a large enough effect in the signal ratio in the repeat runs, with a control signal flat; the % refers to the signal ratio)
Procedure, shortened: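 Antagonism was scored as restored cAMP in HEK293-DRD2 cells. These cells were stimulated with 200 nM NKH477 and 12 nM quinpirole for 30 min at room temperature, in the presence of 0.1 mM Ro20-1724.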

[16] = target: 5-hydroxytryptamine receptor 2A (Homo sapiens) (UniProt P28223); test: 5-hydroxytryptamine receptor 2A (HTR2A) small molecule agonists, cell-based qHTS assay (AID 1963587); note: nearly all actives have a fitted effect of over 30% in size
Sequence of 5-hydroxytryptamine receptor 2A (Homo sapiens) (P28223 whole entry, looked up): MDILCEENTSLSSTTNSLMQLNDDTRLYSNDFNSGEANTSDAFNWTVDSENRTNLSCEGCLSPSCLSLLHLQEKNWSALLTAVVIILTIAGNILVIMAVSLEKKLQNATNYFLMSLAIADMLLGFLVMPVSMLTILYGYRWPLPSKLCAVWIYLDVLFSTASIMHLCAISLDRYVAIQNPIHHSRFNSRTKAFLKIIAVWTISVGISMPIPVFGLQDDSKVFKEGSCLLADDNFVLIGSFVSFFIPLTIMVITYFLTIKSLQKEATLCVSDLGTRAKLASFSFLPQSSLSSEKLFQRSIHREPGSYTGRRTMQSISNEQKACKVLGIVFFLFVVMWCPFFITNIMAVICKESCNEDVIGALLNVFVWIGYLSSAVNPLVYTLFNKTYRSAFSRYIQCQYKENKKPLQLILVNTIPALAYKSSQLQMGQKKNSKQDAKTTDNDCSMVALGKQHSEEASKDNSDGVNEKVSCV
Procedure, shortened: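 HTR2A-CHO cells, plated 18 h at 37 C/5% CO2, dye-loaded 1 h at 37 C; compounds in DMSO added by pin tool (agonist mode). Intracellular calcium flux read as kinetic fluorescence on FDSS over 2 min at 1 s intervals.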

[17] = target: Muscarinic acetylcholine receptor M1 (Homo sapiens) (UniProt P11229); test: Cholinergic receptor muscarinic 1 (CHRM1) small molecule antagonists, cell-based qHTS assay (AID 1963588); note: nearly all actives have a fitted effect of over 40% in size; note: potency is the fitted concentration of half-maximal effect
Sequence of Muscarinic acetylcholine receptor M1 (Homo sapiens) (P11229 whole entry, looked up): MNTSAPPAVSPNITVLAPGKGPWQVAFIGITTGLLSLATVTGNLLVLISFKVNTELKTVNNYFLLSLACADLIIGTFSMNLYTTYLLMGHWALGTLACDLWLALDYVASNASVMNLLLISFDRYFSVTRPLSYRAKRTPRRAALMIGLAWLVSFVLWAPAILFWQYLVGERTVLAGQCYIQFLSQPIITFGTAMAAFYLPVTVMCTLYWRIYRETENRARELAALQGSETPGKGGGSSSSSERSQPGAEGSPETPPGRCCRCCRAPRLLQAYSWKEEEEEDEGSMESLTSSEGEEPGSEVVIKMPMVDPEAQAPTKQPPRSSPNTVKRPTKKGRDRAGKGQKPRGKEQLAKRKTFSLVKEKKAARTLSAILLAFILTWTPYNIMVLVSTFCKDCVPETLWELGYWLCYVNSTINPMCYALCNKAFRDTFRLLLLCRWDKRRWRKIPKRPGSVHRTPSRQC
Procedure, shortened: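 Compounds were tested at 15 concentrations in three independent runs. Dye-loaded CHRM1-CHO cells were exposed 5 min at room temperature before stimulation by acetylcholine added at 50nM. Intracellular calcium was read kinetically on FDSS for 3 min.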

[18] = target: Muscarinic acetylcholine receptor M1 (Homo sapiens) (UniProt P11229); test: Cholinergic receptor muscarinic 1 (CHRM1) small molecule agonists, cell-based qHTS assay (AID 1963589); note: nearly all actives have a fitted effect of over 35% in size
Procedure, shortened: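 qHTS, 15-point titration, 3 independent runs: compounds pin-transferred onto dye-loaded CHRM1-CHO cells (human M1), calcium fluorescence followed every second to detect agonism.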

[19] = target: 5-hydroxytryptamine receptor 2A (Homo sapiens) (UniProt P28223); test: 5-hydroxytryptamine receptor 2A (HTR2A) small molecule antagonists, cell-based qHTS assay (AID 1963586); note: nearly all actives have a fitted effect of over 45% in size; note: potency is the fitted concentration of half-maximal effect
Procedure, shortened: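 CHO cells stably expressing human HTR2A were plated for 18 h at 37 C, then loaded with calcium dye for 1 h. Compounds were preincubated 5 min at room temperature before DOI (4 nM solution) was added. Kinetic fluorescence was read for 3 min.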
% is set by controls: 0 for no effect and ±100 for the full control effect.

CCCOc1ccc(C(=O)OCCN(CC)CC)cc1N
inactive: Potency [1] | Potency [2] | Potency [3] | outcome [4] | outcome [5] | Potency [6] | Potency [7] | Potency [8] | Potency [9] | Potency [10] | Potency [11] | Potency [12] | Potency [13] | Potency [14] | Potency [15]

CCOC(CN1CCN(CC(C)C(=O)c2ccccc2)CC1)c1ccccc1 (stereo not drawn)
inactive: activity change, negative = cytotoxicity [1] -17.1% [at 19 µM] | activity, positive = activation [2] 6.71% [at 19 µM] | activity change [3] -0.217% [at 11.8 µM, active compounds read high] | activation [4] 2.43% [at 15.8 µM] | activation [5] 1.41% [at 11.8 µM] | activation [6] -8.35% [at 13.5 µM] | activation [7] 1.1% [at 13.6 µM] | activity change, negative = cytotoxicity [8] 24.1% [at 13.5 µM] | activity change, negative = cytotoxicity [9] 0.0683% [at 13.5 µM] | activation [16] -20.7% [at 15.9 µM] | activity, negative = inhibition [17] -8.62% [at 12.6 µM] | activation [18] -0.405% [at 15.8 µM] | activation [10] -1.09% [at 19 µM] | activity change, negative = inhibition [11] 10.1% [at 18.9 µM] | activity change, negative = inhibition [12] 4.02% [at 19 µM] | activation [14] -24.3% [at 19 µM] | activity change, negative = inhibition [15] 9.08% [at 18.9 µM]

C/C=C/C(=O)OCC(C)C
inactive: Potency [1] | Potency [2] | Potency [3] | outcome [4] | outcome [5] | Potency [6] | Potency [7] | Potency [8] | Potency [9] | Potency [19] | Potency [12] | Potency [14] | Potency [15]

COc1ccc(CN2CCN(C(c3ccc(F)cc3)c3ccc(F)cc3)CC2)c(OC)c1OC
active: Potency [1] 21.1 µM | Potency [17] 2.59 µM
inactive: Potency [2] | Potency [3] | outcome [4] | outcome [5] | Potency [6] | Potency [7] | Potency [8] | Potency [9] | Potency [16] | Potency [18] | Potency [12] | Potency [13] | Potency [14]

CCOC(=O)C(=O)CCCCCCl
inactive: Potency [1] | Potency [2] | Potency [3] | outcome [4] | outcome [5] | Potency [6] | Potency [7] | Potency [8] | Potency [9] | Potency [17] | Potency [18] | Potency [10] | Potency [11] | Potency [12] | Potency [13] | Potency [14] | Potency [15]

CC(C)C[C@H](NC(=O)OCC1c2ccccc2-c2ccccc21)C(=O)O
active: Potency [2] 0.611 µM
inactive: Potency [1] | Potency [3] | outcome [4] | outcome [5] | Potency [6] | Potency [7] | Potency [8] | Potency [9] | Potency [17] | Potency [18] | Potency [12] | Potency [13] | Potency [14] | Potency [15]

CCOC(=O)CC(=O)c1cc(F)c(Cl)nc1Cl
inactive: Potency [1] | Potency [2] | Potency [3] | outcome [4] | outcome [5] | Potency [6] | Potency [7] | Potency [8] | Potency [9] | Potency [16] | Potency [17] | Potency [18] | Potency [10] | Potency [12] | Potency [13] | Potency [14] | Potency [15]

CCCCCN=C(N)N/N=C/c1c[nH]c2ccc(OC)cc12
inactive: Potency [2] | Potency [3] | outcome [4] | outcome [5] | Potency [6] | Potency [7] | Potency [8] | Potency [9] | Potency [17] | Potency [18]
active: Potency [1] 6.68 µM | Potency [19] 0.0326 µM | Potency [12] 26.6 µM

CCC(=O)O[C@]1(C(=O)COC)[C@@H](C)C[C@H]2[C@@H]3CCC4=CC(=O)C=C[C@]4(C)C3(F)[C@@H](O)C[C@@]21C (stereo partly drawn)
inactive: Potency [1] | Potency [2] | Potency [3] | outcome [4] | outcome [5] | Potency [6] | Potency [7] | Potency [8] | Potency [9] | Potency [16] | Potency [17] | Potency [18] | Potency [12] | Potency [15]

C[N+](C)(C)CC(O)CC(=O)[O-] (stereo not drawn)
inactive: Potency [1] | Potency [2] | Potency [3] | outcome [4] | outcome [5] | Potency [6] | Potency [7] | Potency [8] | Potency [9] | Potency [10] | Potency [12] | Potency [13] | Potency [14] | Potency [15]

CCOC(=O)N1CCC(n2c(=O)[nH]c3cc(Cl)ccc32)CC1
inactive: Potency [1] | Potency [2] | Potency [3] | outcome [4] | outcome [5] | Potency [6] | Potency [7] | Potency [8] | Potency [9] | Potency [19] | Potency [17] | Potency [18] | Potency [12] | Potency [14]

CCCCCCCC/C=C\CCCCCCCC(=O)OC
inactive: Potency [1] | Potency [2] | Potency [3] | outcome [4] | outcome [5] | Potency [6] | Potency [7] | Potency [8] | Potency [9] | Potency [16] | Potency [17] | Potency [18] | Potency [10] | Potency [11] | Potency [12] | Potency [14] | Potency [15]

CCCCCCCCCCCl
inactive: Potency [1] | Potency [2] | Potency [3] | outcome [4] | outcome [5] | Potency [6] | Potency [7] | Potency [8] | Potency [9] | Potency [16] | Potency [17] | Potency [18] | Potency [10] | Potency [12] | Potency [14] | Potency [15]

C[C@]12CCC(=O)C=C1CC[C@@H]1[C@@H]2[C@@H](O)C[C@@]2(C)[C@H]1CC[C@]2(O)C(=O)COC(=O)CCC(=O)O
inactive: Potency [1] | Potency [2] | Potency [3] | outcome [4] | outcome [5] | Potency [6] | Potency [7] | Potency [8] | Potency [9] | Potency [16] | Potency [17] | Potency [10] | Potency [13] | Potency [14] | Potency [15]

CCCCCCCCC1CO1 (stereo not drawn)
inactive: Potency [1] | Potency [2] | Potency [3] | outcome [4] | outcome [5] | Potency [6] | Potency [7] | Potency [8] | Potency [9] | Potency [16] | Potency [17] | Potency [18] | Potency [11] | Potency [12] | Potency [14] | Potency [15]

CC(=O)Nc1ccc(N)cc1
inactive: Potency [1] | Potency [2] | Potency [3] | outcome [4] | outcome [5] | Potency [6] | Potency [7] | Potency [8] | Potency [9] | Potency [16] | Potency [11] | Potency [12] | Potency [13] | Potency [14] | Potency [15]

CC(=O)N/N=C/c1ccc([N+](=O)[O-])o1
inactive: Potency [1] | Potency [3] | outcome [4] | outcome [5] | Potency [6] | Potency [7] | Potency [8] | Potency [9] | Potency [19] | Potency [18] | Potency [10] | Potency [14] | Potency [15]
active: Potency [2] 33.5 µM | Potency [17] 0.0326 µM
